Source: article PMC9911399, “Two distinct binding modes provide the RNA-binding protein RbFox with extraordinary sequence specificity”
Residue numbers refer to the chain shown, from its start. Whole data set: some 16,000 sequences, median “ka relative to ugcaugu” near 0.096, cut for the highest 2% near 0.35. The list comes from a sample in which the highest values are over-represented; it also holds similar and randomly drawn sequences.

B1: GCAUCAA (DNA:RNA)
RNA: GGGAGACCGGAAUUCAGAUUGUCCGCAUCAAUUAAAUCCCGUCGUAGCCACCA
DNA 1: CAATCTGAATTCCGGTCTCCC
DNA 2: TGGTGGCTACGACGGGATT
B2: GAAUCGG (DNA:RNA)
RNA: B1 RNA with C26A, A30G, A31G
DNA 1: CAATCTGAATTCCGGTCTCCC
DNA 2: TGGTGGCTACGACGGGATT
B3: GCAUCUG (DNA:RNA)
RNA: B1 RNA with A30U, A31G
DNA 1: CAATCTGAATTCCGGTCTCCC
DNA 2: TGGTGGCTACGACGGGATT
B4: GCACCGC (DNA:RNA)
RNA: B1 RNA with U28C, A30G, A31C
DNA 1: CAATCTGAATTCCGGTCTCCC
DNA 2: TGGTGGCTACGACGGGATT
B5: CGCAUCG (DNA:RNA)
RNA: GGGAGACCGGAAUUCAGAUUGUCCCGCAUCGUUAAAUCCCGUCGUAGCCACCA
DNA 1: CAATCTGAATTCCGGTCTCCC
DNA 2: TGGTGGCTACGACGGGATT
B6: GCAUCAC (DNA:RNA)
RNA: B1 RNA with A31C
DNA 1: CAATCTGAATTCCGGTCTCCC
DNA 2: TGGTGGCTACGACGGGATT
B7: GCAUCCG (DNA:RNA)
RNA: B1 RNA with A30C, A31G
DNA 1: CAATCTGAATTCCGGTCTCCC
DNA 2: TGGTGGCTACGACGGGATT
B8: GCAAUCG (DNA:RNA)
RNA: B5 RNA with C25G, G26C, C27A
DNA 1: CAATCTGAATTCCGGTCTCCC
DNA 2: TGGTGGCTACGACGGGATT
B9: GCACCGG (DNA:RNA)
RNA: B1 RNA with U28C, A30G, A31G
DNA 1: CAATCTGAATTCCGGTCTCCC
DNA 2: TGGTGGCTACGACGGGATT
B10: GCAUCAG (DNA:RNA)
RNA: B1 RNA with A31G
DNA 1: CAATCTGAATTCCGGTCTCCC
DNA 2: TGGTGGCTACGACGGGATT
B11: GCAUCGC (DNA:RNA)
RNA: B1 RNA with A30G, A31C
DNA 1: CAATCTGAATTCCGGTCTCCC
DNA 2: TGGTGGCTACGACGGGATT
B12: GCAUCGG (DNA:RNA)
RNA: B1 RNA with A30G, A31G
DNA 1: CAATCTGAATTCCGGTCTCCC
DNA 2: TGGTGGCTACGACGGGATT
B13: AGAGCGA (DNA:RNA)
RNA: B1 RNA with G25A, C26G, U28G, A30G
DNA 1: CAATCTGAATTCCGGTCTCCC
DNA 2: TGGTGGCTACGACGGGATT
B14: CCCUUUC (DNA:RNA)
RNA: B5 RNA with G26C, A28U, C30U, G31C
DNA 1: CAATCTGAATTCCGGTCTCCC
DNA 2: TGGTGGCTACGACGGGATT
B15: UACGGGG (DNA:RNA)
RNA: B5 RNA with C25U, G26A, A28G, U29G, C30G
DNA 1: CAATCTGAATTCCGGTCTCCC
DNA 2: TGGTGGCTACGACGGGATT
B16: CCGCCGG (DNA:RNA)
RNA: B5 RNA with G26C, C27G, A28C, U29C, C30G
DNA 1: CAATCTGAATTCCGGTCTCCC
DNA 2: TGGTGGCTACGACGGGATT
B17: AGGCCUA (DNA:RNA)
RNA: B1 RNA with G25A, C26G, A27G, U28C, A30U
DNA 1: CAATCTGAATTCCGGTCTCCC
DNA 2: TGGTGGCTACGACGGGATT
B18: AGAGUUC (DNA:RNA)
RNA: B5 RNA with C25A, C27A, A28G, C30U, G31C
DNA 1: CAATCTGAATTCCGGTCTCCC
DNA 2: TGGTGGCTACGACGGGATT
B19: GCGAGUG (DNA:RNA)
RNA: B5 RNA with C25G, G26C, C27G, U29G, C30U
DNA 1: CAATCTGAATTCCGGTCTCCC
DNA 2: TGGTGGCTACGACGGGATT
B20: GCAUCGU (DNA:RNA)
RNA: B1 RNA with A30G, A31U
DNA 1: CAATCTGAATTCCGGTCTCCC
DNA 2: TGGTGGCTACGACGGGATT
B21: AGCAUCC (DNA:RNA)
RNA: B5 RNA with C25A, G31C
DNA 1: CAATCTGAATTCCGGTCTCCC
DNA 2: TGGTGGCTACGACGGGATT
B22: AGCAUCG (DNA:RNA)
RNA: B5 RNA with C25A
DNA 1: CAATCTGAATTCCGGTCTCCC
DNA 2: TGGTGGCTACGACGGGATT
B23: AGCACCG (DNA:RNA)
RNA: B5 RNA with C25A, U29C
DNA 1: CAATCTGAATTCCGGTCTCCC
DNA 2: TGGTGGCTACGACGGGATT
B24: GCAUUGU (DNA:RNA)
RNA: B1 RNA with C29U, A30G, A31U
DNA 1: CAATCTGAATTCCGGTCTCCC
DNA 2: TGGTGGCTACGACGGGATT
B25: AUCCGCA (DNA:RNA)
RNA: B5 RNA with C25A, G26U, A28C, U29G, G31A
DNA 1: CAATCTGAATTCCGGTCTCCC
DNA 2: TGGTGGCTACGACGGGATT
B26: GCACCGU (DNA:RNA)
RNA: B1 RNA with U28C, A30G, A31U
DNA 1: CAATCTGAATTCCGGTCTCCC
DNA 2: TGGTGGCTACGACGGGATT
B27: GCAUCGA (DNA:RNA)
RNA: B1 RNA with A30G
DNA 1: CAATCTGAATTCCGGTCTCCC
DNA 2: TGGTGGCTACGACGGGATT
B28: GCAUCCA (DNA:RNA)
RNA: B1 RNA with A30C
DNA 1: CAATCTGAATTCCGGTCTCCC
DNA 2: TGGTGGCTACGACGGGATT
B29: AGGAUGG (DNA:RNA)
RNA: B5 RNA with C25A, C27G, C30G
DNA 1: CAATCTGAATTCCGGTCTCCC
DNA 2: TGGTGGCTACGACGGGATT
B30: UCGUACU (DNA:RNA)
RNA: B1 RNA with G25U, A27G, C29A, A30C, A31U
DNA 1: CAATCTGAATTCCGGTCTCCC
DNA 2: TGGTGGCTACGACGGGATT
B31: CGGGAUG (DNA:RNA)
RNA: B5 RNA with C27G, A28G, U29A, C30U
DNA 1: CAATCTGAATTCCGGTCTCCC
DNA 2: TGGTGGCTACGACGGGATT
B32: GAGAUGU (DNA:RNA)
RNA: B5 RNA with C25G, G26A, C27G, C30G, G31U
DNA 1: CAATCTGAATTCCGGTCTCCC
DNA 2: TGGTGGCTACGACGGGATT
B33: GGGAUGU (DNA:RNA)
RNA: B5 RNA with C25G, C27G, C30G, G31U
DNA 1: CAATCTGAATTCCGGTCTCCC
DNA 2: TGGTGGCTACGACGGGATT
B34: GGAUGUU (DNA:RNA)
RNA: B1 RNA with C26G, C29G, A30U, A31U
DNA 1: CAATCTGAATTCCGGTCTCCC
DNA 2: TGGTGGCTACGACGGGATT
B35: GGGGGGA (DNA:RNA)
RNA: B1 RNA with C26G, A27G, U28G, C29G, A30G
DNA 1: CAATCTGAATTCCGGTCTCCC
DNA 2: TGGTGGCTACGACGGGATT
B36: GGGGAUG (DNA:RNA)
RNA: B5 RNA with C25G, C27G, A28G, U29A, C30U
DNA 1: CAATCTGAATTCCGGTCTCCC
DNA 2: TGGTGGCTACGACGGGATT

molecular target: T1, RBFOX1 RRM RbFoxmut (Fox-RRM*) (Homo sapiens, UniProt Q9NWB1 109-208, R118D;E147R;N151S;E152T); assay: EMSA; HiTS-Eq, 1 nM pool, 10 min; buffer printed only for the single-RNA assays: 10 mM Tris pH 7.5, 150 mM NaCl, 3.4 mM EDTA, 0.001% NP-40, 30 C; conditions: tags: His6 N-terminal (pET28a); label: 5' 32P
T1 sequence: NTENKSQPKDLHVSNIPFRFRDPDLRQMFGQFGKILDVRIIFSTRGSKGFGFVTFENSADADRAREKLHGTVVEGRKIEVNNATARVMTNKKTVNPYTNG
How it was run: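 Purified wild-type or mutant RbFox RRM at increasing concentrations was equilibrated with 1 nM of 5′-radiolabelled RNA carrying 7 randomized nucleotides for 10 min in 50 µL. Unbound RNA was separated by 8% native PAGE and sequenced. Relative association constants came from read-count changes of each RNA species compared with the control reaction, normalised to the cognate motif.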

Binder | binding signal
B1 | 0.323 KA relative to UGCAUGU
B2 | 0.186 KA relative to UGCAUGU
B3 | 0.264 KA relative to UGCAUGU
B4 | 0.139 KA relative to UGCAUGU
B5 | 0.625 KA relative to UGCAUGU
B6 | 0.293 KA relative to UGCAUGU
B7 | 0.351 KA relative to UGCAUGU
B8 | 0.0721 KA relative to UGCAUGU
B9 | 0.102 KA relative to UGCAUGU
B10 | 0.382 KA relative to UGCAUGU
B11 | 0.443 KA relative to UGCAUGU
B12 | 0.454 KA relative to UGCAUGU
B13 | 0.0748 KA relative to UGCAUGU
B14 | 0.0564 KA relative to UGCAUGU
B15 | 0.0585 KA relative to UGCAUGU
B16 | 0.0808 KA relative to UGCAUGU
B17 | 0.0817 KA relative to UGCAUGU
B18 | 0.0781 KA relative to UGCAUGU

Binder | binding signal
B19 | 0.184 KA relative to UGCAUGU
B20 | 0.578 KA relative to UGCAUGU
B21 | 0.237 KA relative to UGCAUGU
B22 | 0.437 KA relative to UGCAUGU
B23 | 0.104 KA relative to UGCAUGU
B24 | 0.228 KA relative to UGCAUGU
B25 | 0.167 KA relative to UGCAUGU
B26 | 0.172 KA relative to UGCAUGU
B27 | 0.675 KA relative to UGCAUGU
B28 | 0.338 KA relative to UGCAUGU
B29 | 0.177 KA relative to UGCAUGU
B30 | 0.0912 KA relative to UGCAUGU
B31 | 0.296 KA relative to UGCAUGU
B32 | 0.15 KA relative to UGCAUGU
B33 | 0.373 KA relative to UGCAUGU
B34 | 0.213 KA relative to UGCAUGU
B35 | 0.082 KA relative to UGCAUGU
B36 | 0.612 KA relative to UGCAUGU
